Assay results as given in PubChem BioAssay AID720504 (National Center for Advancing Translational Sciences (NCATS), 2013).
Out of some 360,000 compounds screened, about 10,000 (2.8%) were called active. Not shown: some 4% with an inconclusive outcome. The call rests on the fitted dose curve; in most records, active means well fitted inhibition curve with a large enough effect; inconclusive means small, poorly fitted or top-dose-only effect; inactive means flat fitted curve, though single readings scatter. For the sample, actives were picked, then their nearest neighbours and some compounds at random.

biological target: Serine/threonine-protein kinase PLK1 (Homo sapiens) (UniProt P53350); assay: qHTS for Inhibitors of PLK1-PDB (polo-like kinase 1 - polo-box domain): Primary Screen; settings: Plk1 PBD binding of FITC phosphopeptide, fluorescence polarization; further: nearly all actives have a fitted effect of over 65% in size; on Max response, negative = inhibition: series mostly up to about 57 µM
On the % scale 0 is the no-effect control and ±100 the full control effect; potency means the concentration at half of the fitted maximal effect.

Serine/threonine-protein kinase PLK1 (Homo sapiens), sequence (P53350 whole entry, looked up, the tested form may be a part): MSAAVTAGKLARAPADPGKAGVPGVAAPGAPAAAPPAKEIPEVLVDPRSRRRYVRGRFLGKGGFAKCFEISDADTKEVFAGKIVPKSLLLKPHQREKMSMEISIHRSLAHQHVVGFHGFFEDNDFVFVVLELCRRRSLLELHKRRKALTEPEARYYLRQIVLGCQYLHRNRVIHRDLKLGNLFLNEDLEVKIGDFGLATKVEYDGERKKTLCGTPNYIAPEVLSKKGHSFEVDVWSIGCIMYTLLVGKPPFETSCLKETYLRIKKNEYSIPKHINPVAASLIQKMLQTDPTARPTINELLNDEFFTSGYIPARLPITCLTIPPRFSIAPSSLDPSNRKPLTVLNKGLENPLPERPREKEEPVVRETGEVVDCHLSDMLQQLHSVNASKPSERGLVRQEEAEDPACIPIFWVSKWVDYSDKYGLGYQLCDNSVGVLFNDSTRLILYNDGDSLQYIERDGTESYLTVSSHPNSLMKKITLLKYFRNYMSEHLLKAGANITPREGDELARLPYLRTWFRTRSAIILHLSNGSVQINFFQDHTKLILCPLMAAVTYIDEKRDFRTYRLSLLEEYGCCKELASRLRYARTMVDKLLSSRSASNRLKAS

Max response, negative = inhibition, inactive:
CCOC(=O)N1CCN(S(=O)(=O)c2ccc(-n3cnnn3)cc2)CC1 -22.3%
CC(=O)Nc1ccc2c3c(ccc([N+](=O)[O-])c13)CC2 -1.77%
CCOC(=O)Nc1sc(C(=O)N(C)C)c(C)c1C(=O)OCC -6.39%
Cc1noc(NS(=O)(=O)c2ccc(NC(=O)c3oc4ccc(F)cc4c3C)cc2)c1C -10.8%
CC(=O)c1ccc(N2Cc3ccccc3C2)cc1 -10.7%
O=C(NCCO)c1cccc(-c2cccc3nccn23)c1 -13.3%
CCCCN1CC(C)(C)[C@H](CC(=O)Nc2ccc(Br)cc2)C1=O 2.01%
C[C@H]1CN(c2ccc(Br)cc2)C(=O)[C@@H]1CC(=O)Nc1ccc(Br)cc1 1%
C#CCNC(=O)C[C@@H]1C[C@@]2(C(=O)OCC)CCCC=C2N(Cc2ccco2)C1=O -6.05%
CCN(C(=O)CSc1ncn[nH]1)c1cccc2ccccc12 -2.53%
CCOc1ccc(CCN2C(=S)N([C@@H](CC(C)C)CN3CCC[C@@H]3CN3C(=S)NC[C@@H]3Cc3ccc(O)cc3)C[C@@H]2CC(C)C)cc1 5.19%
CN(Cc1ccccc1)C(=O)CCC1CCN(C(=O)c2ccco2)CC1 -7.2%
COc1cc(OC)c(C(=O)N2CCCC2)cc1OC -4.54%
CSc1sc(C(=O)NC(=O)NCc2cccnc2)c(C)c1-c1ccon1 -0.192%
CCOC(=O)CSc1nccc(N(C)C)c1C#N -3.55%
CCc1nc2ccc(C(=O)NCc3ccc(OC)cc3)cn2c1N(CC)Cc1cccc(Br)c1 -13.2%
Cc1ccc(C(=O)/C=C/Nc2ccc(S(=O)(=O)Nc3onc(C)c3C)cc2)cc1 -13.9%
COc1ccccc1NC(=O)[C@H](COCc1ccccc1)NC(=O)OC(C)(C)C -12.1%
COc1ccc(C(O)C(O)(C(=O)OC(C)C)c2ccc(C)cc2)cc1 (stereo unspecified) -13.4%
COCC(=O)N(C)C[C@H]1Oc2cc(Br)ccc2S(=O)(=O)N([C@H](C)CO)C[C@H]1C 4.87%
CCc1nc2c(OCCc3cccc(OC)c3)cccn2c1N(C)C(=O)c1ccc(C)cc1 -4.74%
COc1cc(C=O)ccc1Oc1nnnn1-c1ccccc1 -3.25%
Nc1cccc(OCCCCCOc2cccc(N)c2)c1 1.62%
COc1ccc(OC)c(CN2C(=O)CCC2(C)c2nnnn2Cc2ccccc2)c1 (stereo unspecified) -0.666%
CCn1c(COc2c(C)cccc2C)nnc1SCc1nc2ccccc2c(=O)[nH]1 -11.4%
CCc1nc2c(OCc3ccc(F)c(F)c3)cccn2c1N(C)C(=O)c1ccco1 1.07%
CSCCC(NC(=O)COc1ccccc1)C(=O)N1CCN(c2cccc(C(F)(F)F)c2)CC1 (stereo unspecified) 10.8%
Cn1nnnc1SCc1cc(=O)[nH]c2ccccc12 -18.7%
O=C(CC[C@H]1O[C@@H](n2ccc(=O)[nH]c2=O)[C@H](O)[C@@H]1O)N[C@H](Cc1ccccc1)C(=O)NCc1ccco1 -11.9%
O=C(NN=Cc1ccc([N+](=O)[O-])cc1)C1CC1 -0.264%
Cc1cccc(N(CC(=O)N2CCCC2)S(C)(=O)=O)c1C -8.37%
COCOc1cccc(CN2CCC(C)(Oc3ccc(SC)cc3)C2)c1 (stereo unspecified) -0.463%
CC1CCN(c2nc3c(c(=O)[nH]c(=O)n3C)n2CCCc2ccccc2)CC1 -10.5%
COC(=O)[C@@]12C[C@@H](CC(=O)NCc3cccc(C(F)(F)F)c3)C(=O)N(Cc3ccco3)C1=CCC(C)(C)C2 -2.23%
Cc1c(C(=O)NCc2ccc(C#N)cc2)sc(=O)n1Cc1ccc(C(=O)N(C)C)cc1 -10.6%
Cn1c(=O)[nH]c(=O)c2c1nc(N1CCN(CCO)CC1)n2CCSc1nc2ccccc2s1 -15.4%
CC1(C(=O)NS(=O)(=O)c2ccccc2)CCN1C(=O)Cc1ccc(-c2ccccc2)cc1 (stereo unspecified) -4.54%
Nc1nc2cc(Cl)ccc2n1N -1.19%
COc1cc(/C=C2\C(=N)N3N=C(CC(=O)N4CCOCC4)SC3=NC2=O)cc(OC)c1OC -14.2%
Cc1ccccc1NC(=O)c1cc(S(=O)(=O)Nc2cccc(C(=O)O)c2)ccc1Cl 4.03%
CCc1ccccc1NC(=O)CN(C)S(=O)(=O)c1ccc2c(c1)c(=O)n(C)c(=O)n2C -2.91%
c1ccc2c(c1)nnn2-c1ccncc1 -7.91%
CCOC(=O)C1(C)CCCN(C(=O)c2ccc(N(C)C)cc2)C1 (stereo unspecified) -5.89%
COc1cccc(/C=C(/CC(=O)Nc2ccc(N3CCOCC3)cc2)c2nc3ccccc3s2)c1 8.02%
COc1cccc(CNc2nc(NCc3ccccc3OC)nc3ccsc23)c1 5.58%
O=C1CCC(=O)N1CCC(=O)N(C(=O)NC1CCCCC1)C1CCCCC1 -3.92%
O=S1(=O)CC(N2CCN(Cc3ccccc3F)CC2)CN1Cc1cn(Cc2cccc(C(F)(F)F)c2)nn1 (stereo unspecified) -2.54%
COc1cccc(CN2CCC(C(=O)NC(c3ccc4c(c3)OCO4)c3ccccn3)CC2)c1 (stereo unspecified) 1.25%
C[C@@H]1CN([C@H](C)CO)C(=O)CCCn2nncc2CO[C@@H]1CN(C)C(=O)OCc1ccccc1 -21.8%
O=C(c1ccc(S(=O)(=O)c2ccccc2)cc1)N1CCCCCC1 -6.16%
COC(=O)[C@@]1(Cc2ccc(F)cc2)[C@H]2c3cc(C(=O)N(C)C)n(CCc4c[nH]c5ccc(OC)cc45)c3C[C@H]2CN1C(=O)c1ccccc1 -0.876%
O=C(NCc1ccc(F)cc1)c1cc(C2CCCCN2C(=O)c2ccccn2)on1 (stereo unspecified) -4.01%
CC(=O)OCC(C)n1c(=O)c2ccccc2n1C(C)=O (stereo unspecified) 1.28%
COc1ccc(S(=O)(=O)N2CCC(C(=O)NCCC(=O)Nc3ccccc3OC)CC2)cc1 2.5%
CCCS(=O)(=O)NC(=O)C1(C)CCN(C(=O)c2sccc2C)C1 (stereo unspecified) -7.96%
CCc1ccc([C@@H]2CC(=O)[C@@H]3CN(S(=O)(=O)c4ccc(C)cc4)[C@H](c4ccc(Cl)cc4)C[C@@H]3N2S(=O)(=O)c2ccc(C)cc2)cc1 3.16%
CCCCCC(=O)N1C[C@H](O)[C@@H](n2cc(COC(=O)c3ccccc3)nn2)C[C@@H]1c1ccc(C)cc1 -4.42%
CN(C)CCOc1cccc(Br)c1 -4.17%
O=S1(=O)CC(N2CCC(Cc3ccccc3)CC2)CN1Cc1ccccc1 (stereo unspecified) -4.73%
CC(=O)N1Cc2cc(C(=O)NCc3cccc(F)c3)nc(-c3cccc(C4=CCCC4)c3)c2[C@H]1CCO -3.4%
CCOC(=O)CSc1ncc(-c2cccc(Cl)c2)cn1 -7.44%
Cc1cn([C@H]2C[C@H](O)[C@@H](/C=C/C(=O)NCCCc3ccccc3)O2)c(=O)[nH]c1=O -13.1%
COc1cccc(-c2cnc3c(NC(C)=O)cc(-c4cccc(NC(C)=O)c4)cn23)c1 -1.26%
COC(=O)[C@@]12C[C@@H](CC(=O)N3CCCCC3)C(=O)N(Cc3ccc4c(c3)OCO4)C1=CCC(C)(C)C2 2.15%
C[C@@H]1CN([C@@H](C)CO)C(=O)CCCn2nncc2CO[C@H]1CN(C)Cc1ccc(C(F)(F)F)cc1 -1.98%
Cc1cc(C(=O)COC(=O)C2CC2)c(C)n1-c1ccc(F)cc1 3.31%
CCCNC(=O)c1cc2c(c(-c3cccc(-c4ccc(C#N)cc4)c3)n1)[C@@H](CCO)N(C(=O)CC)C2 -12.5%
Cc1sc2ncn(CC(=O)NCCN(C)C)c(=O)c2c1S(=O)(=O)N1CCC(C)CC1 -12.5%
CCCCNC(=O)C[C@@H]1C[C@@]2(C(=O)OCC)CCC=C2N(Cc2cccc3ccccc23)C1=O -0.117%

Potency, active:
Oc1c(Cl)cc(Cl)c(Cl)c1Cc1c(O)c(Cl)cc(Cl)c1Cl 21.2 µM
O=C(Nc1ccccc1)c1nnsc1S(=O)(=O)c1ccc(Cl)cc1 4.74 µM
S=c1[nH]c2ccccc2c2ccccc12 18.9 µM
CCC(C(=O)NCc1cccnc1)n1nc(C)c2sc3ccccc3c2c1=O (stereo unspecified) 26.7 µM
C=CCn1c(=S)[nH]c2scc(-c3ccco3)c2c1=O 26.7 µM
Cc1coc2c(O)cc3c(c12)OC1(N2CCCCC2)C(=O)NCCCC31 (stereo unspecified) 15 µM
NC(=O)c1c(NC(=O)CSc2nnc(-c3ccco3)n2N)sc2c1CCCC2 15 µM
Cc1ccc(S(=O)(=O)/N=S(\C)C(C)C)cc1 (stereo unspecified) 26.7 µM
O=C(N/N=C/c1cccc(Br)c1)c1ccc(N2CCCC2=O)cc1 26.7 µM
Cc1ccc(Cl)c(OCC(=O)NN2CCN(C)CC2)c1 23.8 µM
COC(=O)c1ccccc1N=Nc1c(C)[nH][nH]c1=O 23.8 µM
COc1cc(=O)[nH]c(=O)n1C(=O)Cc1ccccc1 2.99 µM
CCN1CCC2(CC1)N=C(c1ccc(F)cc1)C(=S)N2C(=O)c1ccc(C)cc1 15 µM
COC(=O)c1nc(NC(=O)c2ccc(F)cc2)n[nH]1 15 µM
O=C(Cn1nc(CNc2ccc(Cl)cc2)[n+]2c1CCCCC2)c1ccc(Cl)cc1 21.2 µM
O=C1/C(=C\c2ccc([N+](=O)[O-])cc2)CS(=O)(=O)C/C1=C/c1ccc([N+](=O)[O-])cc1 4.23 µM
Cc1cc(C)nc(S/C=C/C(=O)c2ccccc2)n1 2.99 µM
